Article PMC5540273 (PLoS ONE, 2017)

Experiments:
Settings in all cases: concentration: 1 μM, replicates: in singlicate; n = 1
MTOR = system: MTOR
MUSK = system: MUSK
MYLK2 = system: MYLK2
MYLK4 = system: MYLK4
MYLK = system: MYLK
MYO3A = system: MYO3A
MYO3B = system: MYO3B
NDR1 = system: T1, NDR1
T1 construct: gene STK38

NDR2 = system: NDR2
NEK10 = system: NEK10
NEK11 = system: NEK11
NEK1 = system: NEK1
NEK2 = system: NEK2
NEK3 = system: NEK3
NEK4 = system: NEK4
NEK5 = system: NEK5
NEK6 = system: NEK6
NEK7 = system: NEK7
NEK9 = system: NEK9
NIK = system: T2, NIK
T2 construct: gene MAP3K14
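Note: KINOMEscan kinase panel screen.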

Compound | %Inh (MTOR) | %Inh (MUSK) | %Inh (MYLK2) | %Inh (MYLK4) | %Inh (MYLK) | %Inh (MYO3A) | %Inh (MYO3B) | %Inh (NDR1) | %Inh (NDR2) | %Inh (NEK10) | %Inh (NEK11) | %Inh (NEK1) | %Inh (NEK2) | %Inh (NEK3) | %Inh (NEK4) | %Inh (NEK5) | %Inh (NEK6) | %Inh (NEK7) | %Inh (NEK9) | %Inh (NIK)
CS(=O)(=O)c1cccc(CNc2nc(Nc3ccc4c(c3)CCC(=O)N4)ncc2C(F)(F)F)c1 | 62% | 12% | 16% | 0% | 7% | 0% | 0% | 58% | 0% | 0% | 0% | 0% | 0% | 37% | 0% | 28% | 6% | 0% | 0% | 0%
COC(=O)Nc1nc2cc(Oc3ccc(NC(=O)Nc4cccc(SC)c4)cc3)ccc2[nH]1.Cl [GW697999] | 28% | 98.9% | 2% | 0% | 11% | 25% | 0% | 11% | 0% | 7% | 22% | 0% | 0% | 4% | 4% | 11% | 0% | 0% | 3% | 0%
Cc1ccc(C)c(NC(=O)Nc2ccc(C)c(-c3ccc(C(=O)Nc4ccncc4)cc3)c2)c1 [GSK1398473] | 17% | 0% | 0% | 0% | 0% | 0% | 0% | 29% | 0% | 18% | 0% | 0% | 1% | 5% | 0% | 8% | 1% | 0% | 7% | 4%
CN(c1ccc2c(c1)nc(NCc1ccccc1)n2C)c1ccnc(Nc2ccc(CS(C)(=O)=O)cc2)n1.Cl [GW811603] | 10% | 36% | 26% | 0% | 8% | 5% | 19% | 8% | 0% | 17% | 0% | 0% | 0% | 20% | 0% | 0% | 60% | 8% | 55% | 33%
CC(C)c1nc(-c2ccc(F)c(NS(=O)(=O)c3c(F)cccc3F)c2)c(-c2ccnc(Nc3ccc(N4CCOCC4)nc3)n2)s1 [GSK1804250] | 32% | 8% | 2% | 1% | 7% | 51% | 54% | 23% | 0% | 7% | 97.6% | 16% | 31% | 3% | 10% | 1% | 7% | 8% | 85% | 9%
COc1cccc(CC(=O)N2CCc3cc(-c4cn(C)c5ncnc(N)c45)ccc32)c1 [GSK2608899] | 8% | 27% | 64% | 7% | 20% | 38% | 18% | 22% | 0% | 7% | 49% | 21% | 74% | 4% | 44% | 24% | 18% | 11% | 25% | 0%
CC(C)c1nc(-c2cccc(NS(=O)(=O)c3c(F)cccc3F)c2)c(-c2ccnc(Nc3ccc(N4CCOCC4)nc3)n2)s1.Cl [GSK1723980] | 7% | 0% | 0% | 0% | 6% | 25% | 47% | 32% | 0% | 9% | 97.8% | 0% | 48% | 0% | 6% | 0% | 55% | 76% | 88% | 95.4%
Nc1cccc(-c2ccc3c(N)n[nH]c3c2)c1 [GSK2193613] | 13% | 20% | 92.3% | 96.9% | 40% | 45% | 0% | 27% | 13% | 10% | 17% | 11% | 11% | 0% | 0% | 6% | 0% | 0% | 8% | 6%
NCCC(NC(=O)c1cc(Br)c(-c2ccnc3[nH]ccc23)s1)c1ccccc1.O=C(O)C(F)(F)F.O=C(O)C(F)(F)F (centres unmarked) [GSK1307810] | 12% | 11% | 8% | 99.9% | 34% | 0% | 0% | 96.7% | 96.7% | 9% | 30% | 71% | 19% | 0% | 0% | 96.3% | 3% | 0% | 4% | 49%
COc1ccc(C2=C(Nc3cccc(O)c3)C(=O)NC2=O)cc1 [SB-390766] | 31% | 3% | 12% | 4% | 3% | 0% | 0% | 9% | 0% | 42% | 19% | 0% | 0% | 18% | 5% | 34% | 0% | 0% | 0% | 6%
